Measurements from PubChem BioAssay (NCI).
Compounds without any hit were thinned out: in the full panel of roughly 83,000, 20% have a hit.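 Activity criterion: percent growth below 10, measured after cells in 96-well plates were exposed to a single compound concentration for 48 hours.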 The source made the active and inactive calls.

System: MOLT-4 leukemia
Assay: NCI-60 one-dose screen, 48 h (100 = growth as untreated, 0 = no growth, -100 = all killed)
Details: 10 µM unless noted

SMILES | growth
CCOC(=O)c1cnn(-c2nc(-c3ccc(F)cc3)c(C#N)c(N3CCOCC3)n2)c1N | 90.4% (inactive)
Cc1c(O)c(=O)ccn1-c1nc2ccccc2s1 | 103% (inactive)
Nc1ccc(C2=NN(C(=O)c3cc(-c4ccc(Cl)cc4)nc4ccccc34)C(c3ccc(Cl)cc3)C2)cc1 (configuration not stated) | 42.6% (inactive)
COc1ccc2nc(-c3ccc(OC)c(OC)c3)cc(-c3nnc(SCC(=O)Nc4ccc(C(C)=O)cc4)o3)c2c1 | 95.5% (inactive)
CNCc1cccc2c1OCCOCCOCCN(CCN1CCOCC1)S(=O)(=O)c1ccc(cc1)-c1cnc(N)c(n1)C(=O)N2 | -1.99% (active)
COc1cc(C2=NN(C(C)=O)C(c3cccc(Nc4ccnc5cc(C(F)(F)F)ccc45)c3)C2)cc(OC)c1OC (configuration not stated) | 22.3% (inactive)
CC(C)CSc1nc(Nc2ccccc2)c(C#N)c(-c2ccc(F)cc2)n1 | 65.5% (inactive)
CNc1cccc2c1C(=O)c1cccc(N)c1C2=O | 29.4% (inactive)
NC(=O)c1ccc(C2C3=C(CCCC3=O)OC3=C2C(=O)c2ccccc2C3=O)cc1 (configuration not stated) | -17.4% (active)
C=CCn1c(SCC(=O)Nc2ccc(C(=O)/C=C/c3ccc(Cl)cc3)cc2)nnc1-c1cc(OC)c(OC)c(OC)c1 | 70.8% (inactive)
C=C1C(=O)O[C@H]2[C@H]1CC/C(C=Nc1c(N)cc(F)cc1Br)=C\CC[C@@]1(C)O[C@@H]21 | 45.9% (inactive)
COc1cc(-c2csc(NC(=O)Nc3ccc(Cl)cc3)n2)cc(OC)c1OC | -17% (active)
COc1ccc(C(=O)c2cc(OC)c(C)c(OC)c2)cc1OC(=O)CCl | 13.6% (inactive)
Nc1c(C(=O)Nc2cccc3ccccc23)sc2nc3c(cc12)COCC3 | 35% (inactive)
CN(C)C(CNc1oc(-c2cccc3ccccc23)nc1C#N)c1ccco1 (configuration not stated) | 70.5% (inactive)
Cc1cnc(-c2ccc(-c3ccc(NC(=O)Nc4c(F)cc(F)cc4F)cc3F)c3c2C(=O)NC3)[nH]1 | 18.3% (inactive)
COc1ccc(-c2cc(C(=O)N3N=C(c4ccc(N)cc4)CC3c3ccc(OC)cc3)c3cc(OC)ccc3n2)cc1 (configuration not stated) | 54.5% (inactive)
COc1cc([C@H](C)c2ccc3ccccc3c2)cc(OC)c1OC | 13.5% (inactive)
O=c1nc(-c2ccccc2)c2cc(-c3ccc(N4CCCC4)nc3)ccc2[nH]1 | 44% (inactive)

SMILES | growth
Cc1cccc2nc3c(n12)C(=O)C(=O)c1ccccc1-3 | 81.1% (inactive)
CC(=O)Nc1c(C(=O)Nc2ccccc2)sc2nc3c(cc12)C(OC(C)=O)CCC3 (configuration not stated) | 100% (inactive)
CCN1CCN(c2ccc(NC(=O)Nc3nc4ccc(-c5ccccc5OC)cc4s3)cc2)CC1 | -51.7% (active)
Cc1cc(Cl)cc(CN(Cc2ccccc2)Cc2c(O)ccc3ccccc23)c1O | 104% (inactive)
COC1=CC=CC2(OC)C3(O)CCCc4cccc(c43)N3C(=O)COC132 (configuration not stated) | 97.8% (inactive)
C=C1C(=O)O[C@H]2[C@H]1CC/C(COC(=O)N1CCC[C@H]1C(=O)Nc1ccc(OC)c(C(N)=O)c1O)=C\CC[C@@]1(C)O[C@@H]21 | 8.14% (active)
Cc1cc(C)nc(NS(=O)(=O)c2ccc(Nc3ccc4c5c(n(CCCN(C)C)c(=O)c4c3)-c3ccccc3C5=O)cc2)n1 | 15.2% (inactive)
COc1cc(NC(=O)c2cc(O)c(C/C=C(\C)CCC=C(C)C)c(O)c2)cc2c1O[C@]1(C)CC[C@@H](O)C(C)(C)[C@H]1C2 | 0.564% (active)
CCCCCCN1C(=O)CN=C1Nc1ccc2cc3ccc(NC4=NCC(=O)N4CCCCCC)cc3nc2c1 | 9.83% (active)
Nc1ccc(C2=NN(C(=O)c3cc(-c4ccc(Cl)cc4)nc4ccccc34)C(c3ccccc3)C2)cc1 (configuration not stated) | 41.2% (inactive)
CN(CCC#N)C(=O)Nc1ccccc1 | 99.7% (inactive)
C=C(C)[C@@H]1CC[C@]2(C(=O)OCCCC[P+](c3ccccc3)(c3ccccc3)c3ccccc3)CC[C@]3(C)[C@H](CC[C@@H]4[C@@]5(C)CC[C@H](OC(=O)C(Cl)Cl)C(C)(C)[C@@H]5CC[C@]43C)[C@@H]12 | -45% (active)
CSc1cccc(NC(=O)Nc2nc3c(C)cccc3s2)c1 | 99.9% (inactive)
O=C(O)c1cn(C2CC2)c2cc(N3CCN(Cc4nnc(Nc5ccccc5)o4)CC3)c(F)cc2c1=O | 98.5% (inactive)
O=C1CS/C(=N/c2nnc(-c3ccc(O)cc3)s2)N1 | 80.5% (inactive)
COc1ccc2c(c1)C1(C(=O)N2)C(C#N)=C(c2ccccc2)Nc2c1c(-c1ccccc1)nn2-c1ccccc1 (configuration not stated) | 38.2% (inactive)
CCN1CCC[C@H]1c1cc(O)c2c(c1OC)C[C@H]1C[C@H]3[C@H](N)C(=O)C(C(N)=O)=C(O)[C@@]3(O)C(=O)C1=C2O | -16.8% (active)
O=C(/C(=C/c1ccc([N+](=O)[O-])cc1)SCc1ccccc1)c1ccc(Cl)cc1 | 13.5% (inactive)
